High-throughput results as filed in PubChem.
Jurkat NFkB inh: inhibitors of the PMA/ionomycin-induced NF-kB reporter in Jurkat cells. PMA/ionomycin-induced NF-kB luciferase reporter, luminescence. inhibition, % at 4 µM. hit rate 0.53% among 330,000; in the data active = inhibition above about 50%
697 NFkB inh: lowers PMA/ionomycin-induced NF-kB signal in 697 B cells; AID 435022; inhibition, % at 4 µM; 697 B-cell NF-kB luciferase reporter, 16 h; hit rate 0.33% among 330,000; in the data active = inhibition above about 35%
esBAF inh: inhibitors of esBAF chromatin remodeling in mouse ES cells; hit rate 2% among 350,000; reporter increase, % at 12.5 µM; Bmi1-luciferase knock-in reporter, 24 h; 100% = twice the neutral-well signal; in the data active = activation above about 40%;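 also: 0% = median of the plate's neutral control wells and 100% = double that signal; a rise in the Bmi1 reporter signal indicates esBAF inhibition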
Gli-Sufu antag: Gli-Sufu pathway antagonism; Sufu-KO-LIGHT fibroblasts, Gli luciferase reporter luminescence; inhibition, % at 5 µM; hit rate 0.74% among 340,000; AID 588413;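 active = inhibition above about 55%, limit read from the data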;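 also: 0% = DMSO-treated cells and 100% = wells with medium but no cells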
SMARCA2 act: activators of SMARCA2 function; MG213 cells, MMTV-luciferase reporter, dexamethasone, overnight; hit rate 1% among 370,000; activation, % at 9.1 µM; in the data active = activation above about 7.8%;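 also: 0% = vehicle wells and 100% = reference activator wells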
697 NFkB conf: inhibitors of the PMA/ionomycin-induced NF-kB reporter in 697 B cells, retest. shares compounds with 697 NFkB inh. 697 B-cell NF-kB luciferase, 16 h. inhibition, % at 4 µM. hit rate 35% among 2,000. AID 449746; in the data active = inhibition mostly above about 28%, no sharp cut-off; inactive = mostly below about 22%
An asterisk follows results filed as active; i = inactive; nt = no result shown. Rows were chosen to be rich in hits. Some 3.3% of all compounds tested hit in one or more screens of this group.

SMILES	Jurkat NFkB inh	697 NFkB inh	esBAF inh	Gli-Sufu antag	SMARCA2 act	697 NFkB conf
CC(C)Cc1cc(C(=O)NCc2cccnc2)no1	-1.2	-52.3	24.1	-28.3	2.5	nt
COc1ccc(CCNC(=O)Cn2c(=O)n(-c3cc(F)ccc3F)c(=O)c3sccc32)cc1OC	-2.7	43.2*	4.3	-0.1	-4.2	17.7
CO[C@H]1CN(C)C(=O)c2ccc(NS(=O)(=O)c3cccc(F)c3)cc2OC[C@@H](C)N(C(=O)Cc2cccnc2)C[C@H]1C	nt	nt	-0.5	nt	nt	nt
C[C@@H]1CCCCO[C@@H](CN(C)C(=O)Cc2ccccc2)[C@H](C)CN([C@@H](C)CO)C(=O)c2cc(NS(=O)(=O)c3ccc(Cl)cc3)ccc2O1	nt	nt	12.2	nt	nt	nt
Cc1ccc(/C=C/C(=O)NC2=NCCS2)cc1	-144.2	-417.4	nt	-94.2	4.0	-314.8
CCC(C)(C)c1ccc(OCCCC[n+]2ccccc2)c(C(C)(C)CC)c1	44.8	77.6*	nt	nt	-6.9	34.2*
Cc1ccc(S(=O)(=O)N(C)C[C@@H]2Oc3c(NS(=O)(=O)c4ccccc4)cccc3C(=O)N([C@@H](C)CO)C[C@@H]2C)cc1	nt	nt	-8.8	nt	nt	nt
COc1cccc(CNC(=O)[C@H]2[C@H](CO)[C@H]3Cn4c(ccc(-c5cccnc5)c4=O)[C@@H]2N3C(C)=O)c1	nt	nt	-3.1	nt	nt	nt
CC(=O)c1c(C)[nH]c(C(=O)OCCOc2ccccc2)c1C	-141.4	-253.4	nt	-77.2	-3.2	-401.7
O=C(CCCN1C(=O)/C(=C/c2ccccc2Cl)SC1=S)Nc1cccnc1	28.5	82.5*	-66.5	18.2	-2.2	61.0*
Cc1ccc(OCCN2C(=O)c3ccccc3C2=O)cc1	-1.0	-30.3	9.3	-16.4	0.4	nt
O=C(C[C@H]1CC[C@H]2[C@@H](COC[C@H](O)CN2Cc2cc(F)ccc2F)O1)N[C@H]1CCN(Cc2ccccc2)C1	nt	nt	-3.1	nt	nt	nt
CCS(=O)(=O)NCC[C@H]1CC[C@@H](NC(=O)C2CCCCC2)[C@H](CO)O1	nt	nt	2.8	nt	nt	nt
CCCC#Cc1ccc2c(c1)O[C@@H](CN(C)Cc1ccccc1)[C@H](C)CN([C@@H](C)CO)S2(=O)=O	nt	nt	-0.2	nt	nt	nt
C[C@@H]1CN([C@@H](C)CO)C(=O)c2cc(NC(=O)CCCN(C)C)ccc2O[C@@H](C)CCCCO[C@@H]1CN(C)C	nt	nt	-8.9	nt	nt	nt
COc1ccc2c(c1)oc(=O)c1c3ccccc3[nH]c21	nt	nt	nt	1.4	0.3	nt
C[C@@H]1CN([C@H](C)CO)C(=O)c2cccc(NS(=O)(=O)c3cn(C)cn3)c2O[C@@H]1CN(C)S(=O)(=O)c1ccc(F)cc1	nt	nt	1.8	nt	nt	nt
Cc1ccc(NC(=O)N2CCCCC2)cc1NC(=O)N1CCCCC1	9.7	1.1	-3.4	29.3	-1.8	nt
C[C@H]1CN([C@@H](C)CO)C(=O)Cc2cc(N(C)C)ccc2O[C@@H]1CN(C)Cc1ccc(C(F)(F)F)cc1	nt	nt	-2.2	nt	nt	nt
COCC(=O)N(C)C[C@@H]1Oc2cc(C3=CCCCC3)ccc2S(=O)(=O)N([C@H](C)CO)C[C@@H]1C	nt	nt	3.9	nt	nt	nt
Cc1cc2c(cc1C)/C(=N/NC(=O)c1ccccn1)CCC2	-22.6	-5.4	nt	2.4	4.6	nt
COc1cc2[nH]c(=S)n(CC3CCCO3)c(=O)c2cc1OC (stereo not given)	2.0	37.1*	1.1	8.8	0.8	22.6
CC(C)(C)c1ccc(-c2noc(-c3ccc4c(c3)CCO4)n2)cc1	-10.2	-99.9	nt	-10.6	-2.1	nt
Cc1noc(C)c1NC(=O)N(C)C[C@H]1Oc2ccc(NS(=O)(=O)c3ccc(F)cc3)cc2CC(=O)N([C@H](C)CO)C[C@H]1C	nt	nt	-2.7	nt	nt	nt
CO[C@H]1CN(C)C(=O)c2cc(NC(=O)Nc3cc(Cl)cc(Cl)c3)ccc2OC[C@H](C)NC[C@@H]1C	nt	nt	-11.2	nt	nt	nt
SMILES	Jurkat NFkB inh	697 NFkB inh	esBAF inh	Gli-Sufu antag	SMARCA2 act	697 NFkB conf
Cc1cc(S(=O)(=O)NCCc2ccccc2)ccc1-n1cnnn1	3.4	-1.0	2.6	19.6	-4.0	nt
Clc1cnc(N/N=C/c2cccs2)c(Cl)c1	-68.6	-73.2	nt	-4.4	4.5	nt
CN1CCN(C(=O)C[C@H]2C[C@@H]3c4cc(NC(=O)Cc5ccncc5)ccc4O[C@@H]3[C@@H](CO)O2)CC1	nt	nt	0.2	nt	nt	nt
Cc1cccc(C(=O)n2c(=S)nc3cc(C)ccn32)c1	-131.6	-366.9	-24.9	-84.9	3.3	-349.1
COc1ccccc1/C=C1\SC(=S)N(CCC(=O)Nc2cc(C)on2)C1=O	0.7	50.6*	-44.8	14.1	-0.9	37.5*
COC(=O)Nc1sccc1C(=O)Nc1sccc1C(=O)OC	1.7	39.0*	nt	-1.5	-2.7	-3.3
CC(=O)c1c(C)nc(Nc2nc3ccccc3s2)nc1C	-129.4	-290.7	nt	-64.5	4.5	-206.2
C[C@@H]1CN([C@H](C)CO)C(=O)Cc2cc(NC(=O)C3CCCCC3)ccc2O[C@H]1CN(C)Cc1ccc(Oc2ccccc2)cc1	nt	nt	13.0	nt	nt	nt
O=C(/C=C/c1ccccc1)Nc1ccc2c(c1)OCCO2	-80.8	-293.2	-14.3	-154.4	3.5	-418.5
CC(=O)N1c2ccc(S(=O)(=O)N3CCCCC3)cc2CC1C (stereo not given)	-16.3	-15.3	-24.0	-12.9	3.2	nt
O=c1cnn([C@@H]2O[C@H](CO)[C@@H](O)[C@H]2O)c(=O)[nH]1	3.5	i	15.5	14.6	nt	i
Cc1csc2c(N3CCN(S(=O)(=O)c4ccc(Cl)cc4)CC3)ncnc12	12.5	1.6	nt	7.7	-0.1	nt
Cc1ccc(S(=O)(=O)N2CCCCC2CCNC(=O)C(=O)NCc2ccncc2)cc1 (stereo not given)	-1.9	53.1*	nt	18.4	0.3	52.3*
C[C@@H]1CCCCO[C@@H](CN(C)C(=O)Nc2ccc3c(c2)OCO3)[C@H](C)CN([C@H](C)CO)C(=O)c2cc(NC(=O)Cc3ccccc3)ccc2O1	nt	nt	5.7	nt	nt	nt
COc1cccc(N2CCN(c3ncnc4c3[nH]c3ccc(F)cc34)CC2C)c1 (stereo not given)	10.4	71.2*	-13.5	91.2*	-9.8	91.4*
Cc1ccc(-c2nnc(Nc3ccccc3)o2)cc1	-58.9	-303.3	-79.7	-72.1	2.2	-366.2
N#Cc1ccccc1OCC(=O)NC(=O)NCc1ccccc1	-10.6	-2.8	nt	13.4	-1.3	nt
C[C@H]1CN([C@@H](C)CO)S(=O)(=O)c2ccc(C#CC3CC3)cc2O[C@H]1CN(C)Cc1ccccc1F	nt	nt	3.6	nt	nt	nt
CC(C)NC(=O)Nc1ccc2c(c1)C(=O)N([C@@H](C)CO)C[C@@H](C)[C@H](CN(C)Cc1ccncc1)O2	nt	nt	-7.5	nt	nt	nt
CCc1sc(C(=O)Nc2cccc(-n3cnnn3)c2)cc1C	23.2	36.9*	1.4	19.3	1.1	39.2*
Cc1cccc(-n2c(O)c(C=Nc3ccccc3-c3n[nH]c(=S)[nH]c3=O)c3ccccc3c2=O)n1	5.9	38.1*	7.0	13.9	4.4	-20.8
C[C@@H]1CN([C@@H](C)CO)C(=O)c2cc(NC(=O)CCCCCC(=O)Nc3ccccc3N)ccc2O[C@@H]1CN(C)C(=O)Nc1ccc(C(F)(F)F)cc1	nt	nt	6.8	nt	nt	nt
O=C(N/N=C/c1ccc(O)cc1)c1cccc(C(F)(F)F)c1	1.9	-8.8	nt	5.8	-2.3	nt
Cc1ccc(C(=O)c2cccc(N)c2)cc1C	-4.7	36.6*	-49.3	13.7	-8.1	-11.8
O=C(NCc1ccco1)c1ccc(C(=O)NCc2ccco2)cc1	nt	nt	nt	-3.0	-5.6	nt
